Source: PubChem BioAssay
In the library only some 4.1% were active in any assay of this set; here they are far more common.
DAX1 inh-1 = inhibitors of human orphan nuclear receptor DAX1 (NR0B1). HEK293 Gal4-DAX1 luciferase reporter, luminescence. inhibition, % at 6.75 µM. 340,000 compounds, 0.99% hits. AID 504766;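 active means inhibition above the mean over all tested compounds plus 3 SD, cut at about 4.2% in these data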;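 further: 0% = DAX1-transfected cells with DMSO and 100% = empty-vector control cells with DMSO; inhibition shows as a rise in luminescence from relieved DAX1 repression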
hgDAF-12 ag = hgDAF-12 agonism, primary luciferase screen. HEK293 GAL4-hgDAF12 UAS-luciferase reporter, agonist luminescence; normalized to butyrate control. activation, % at 6.8 µM. 370,000 compounds, 1.8% hits. AID 687014;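 active means activation above a cutoff set at the mean of all screened compounds plus 3 SD, cut at about 10% in these data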;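 further: 0% = DMSO wells and 100% = sodium butyrate wells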
DAX1 inh-2 = blocks DAX1 repression of SF-1 activated StAR promoter; 370,000 compounds, 1.1% hits; HEK293T StAR-luciferase reporter, SF-1/DAX-1 repression relief; inhibition, % at 6.8 µM;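 active means inhibition above the mean over all tested compounds plus 3 SD, cut at about 3.6% in these data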;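 further: 0% = DAX-1 cells with DMSO and 100% = cells lacking DAX-1 with DMSO; higher inhibition means more luminescence from relief of DAX-1 repression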
hcDAF-12 act = H. contortus DAF-12 activation, primary screen | HEK293 hcDAF-12 lit1-tk-luc reporter, luminescence; 0% DMSO, 100% Δ7-dafachronic acid | activation, % at 6.8 µM | AID 652067 | 370,000 compounds, 1.4% hits;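 active means activation above the mean of all tested compounds plus 3 SD, cut at about 5.5% in these data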;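 further: 100% = response to 3 µM Δ7-dafachronic acid high control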
ssDAF12 agonist = S. stercoralis DAF-12 activation, primary screen; 370,000 compounds, 1% hits; HEK293 ssDAF-12/GRIP1 lit1-tk-luc reporter, luminescence; % of 3 µM dafachronic acid response; AID 652126; activation, % at 6.8 µM;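 active means activation above the mean over all tested compounds plus 3 SD, cut at about 0.9% in these data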;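 further: 0% = DMSO-only wells and 100% = 3 µM delta7-dafachronic acid wells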
LXRb hcDAF ctr = counter-screen for hcDAF-12 agonists: agonists of human LXR-beta. HEK293 Gal4-LXR tk-luc reporter, luminescence, 24 h; normalized: DMSO 0%, positive control 100%. AID 743027. 3,400 tested, under 10 active. shares compounds with hcDAF-12 act. activation, % at 6.8 µM;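 active means mean percent activation of the reporter above a cutoff set as the average over tested compounds plus their standard deviation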
Target sequence (P55055 whole entry, looked up, the tested form may be a part): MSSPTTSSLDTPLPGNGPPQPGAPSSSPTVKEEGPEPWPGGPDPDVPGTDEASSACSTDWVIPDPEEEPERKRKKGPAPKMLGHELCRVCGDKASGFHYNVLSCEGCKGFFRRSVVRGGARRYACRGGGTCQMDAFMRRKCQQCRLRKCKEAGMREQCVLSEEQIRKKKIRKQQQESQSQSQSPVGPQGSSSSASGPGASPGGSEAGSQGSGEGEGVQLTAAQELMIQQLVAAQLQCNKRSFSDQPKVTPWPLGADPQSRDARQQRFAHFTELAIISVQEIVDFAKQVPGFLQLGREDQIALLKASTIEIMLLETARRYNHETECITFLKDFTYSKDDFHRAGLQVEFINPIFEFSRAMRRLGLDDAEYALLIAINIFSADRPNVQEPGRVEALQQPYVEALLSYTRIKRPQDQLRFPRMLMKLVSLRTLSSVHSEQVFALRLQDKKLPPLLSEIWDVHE
hcDAF12 conf = confirmation of H. contortus DAF-12 agonists. shares compounds with hcDAF-12 act. HEK293 hcDAF-12 lit1-tk-luc reporter, luminescence; % of Δ7-dafachronic acid response. activation, % at 6.8 µM. 3,400 compounds, 61% hits. AID 743032;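 active means mean activation across triplicate tests above the threshold derived from the earlier primary screen, cut at about 5.5% in these data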;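 further: 0% = DMSO only wells and 100% = 3 µM Δ7-dafachronic acid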
hgDAF12 conf = confirmation of H. glycines DAF-12 agonists; activation, % at 6.8 µM; 3,300 compounds, 80% hits; HEK293 GAL4-hgDAF12 luciferase reporter, agonist mode; percent of butyrate response; shares compounds with hgDAF-12 ag; AID 743050;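 active means mean activation over triplicate wells above the hit cutoff derived from the earlier primary screen, cut at about 11% in these data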;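 further: 0% = DMSO low control and 100% = 2 mM sodium butyrate high control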
LXR ag 2 = LXR-beta agonism as DAF-12 counter-screen; shares compounds with hgDAF-12 ag; HEK293 Gal4-LXR luciferase reporter, 24 h; activation, % at 6.8 µM; 3,300 tested, under 10 active; AID 743051;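 active means mean activation of the triplicate above a set limit carried over from the primary screen, none filed active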
* marks the source's active call; other numbers are inactive results; · = no result given.

SMILES	DAX1 inh-1	hgDAF-12 ag	DAX1 inh-2	hcDAF-12 act	ssDAF12 agonist	LXRb hcDAF ctr	hcDAF12 conf	hgDAF12 conf	LXR ag 2
COc1ccc(-c2ccc3c(n2)CCCN3S(=O)(=O)c2cccs2)cc1	·	3	1	4	0	·	·	·	·
Cc1sc(NC(=O)c2ccco2)nc1-c1ccccc1	4	14*	3	7.8*	1	1	7.9*	18*	1
Cn1/c(=N/N=C/c2ccccn2)sc2ccccc21	·	23*	3	8.2*	1	1	7.1*	18*	1
COc1ccc(NC(=S)Nc2cc(C)ccn2)c(OC)c1	3	14*	3	14*	1.5*	1	12*	19*	1
O=C(CSc1cn(Cc2ccccc2)c2ccccc12)Nc1nccs1	2	24*	8.9*	9.7*	1.1*	1	8.9*	18*	1
CCCC/C=C1/[C@@H](C(C)C)N(Cc2ccc3c(c2)OCO3)C2=N[C@H](c3ccccc3)CC(=O)N21	·	1	·	-1	-1	·	·	·	·
COC(=O)c1nn(-c2ccc(-c3ccccc3)cc2)cc1O	-3	14*	4	8.3*	1	2	8.2*	18*	1
Cn1c(=O)c2ccccc2n(C)c1=O	·	-2	1	-2	-2	·	·	·	·
Nc1c(C(=O)Nc2ccccc2)nnn1-c1ccc2c(c1)OCCO2	-1	14*	3	8.8*	1.8*	1	8.1*	16*	1
N#Cc1c(NC(=O)c2ccccc2)sc2c1CCCCC2	2	13*	3	7.0*	1.0*	1	5.9*	·	·
O=C(Nc1ncc(Cc2ccccc2)s1)c1cccs1	1	15*	3	8.4*	1	2	8.0*	20*	1
COC(=O)c1sc(-c2ccc(C(C)(C)C)cc2)cc1NC(=O)c1ccccc1C(=O)O	3	12*	2	6.8*	1.5*	0	0	·	·
CCOC(=O)c1cc(C#N)c(SCC(=O)O)[nH]c1=O	0	1	1	1	-2	·	·	·	·
Cc1ccccc1C(=O)Nc1ccc(Cl)cn1	3	10	1	2	-1	·	·	·	·
O=C(COc1ccccc1C(=O)NCc1ccccc1)Nc1ccc(I)cc1	·	-2	-2	-3	-2	·	·	·	·
O=C(/C=C\c1ccccc1)Nc1nccs1	1	20*	3	8.4*	0	2	5	20*	1
O=C(Nc1ccc2ccccc2c1)c1ccc(Cl)cc1	4	16*	3.8*	6.8*	1.7*	2	9.4*	22*	1
COC(=O)[C@]12C[C@H](CC(=O)NCC34CC5CC(CC(C5)C3)C4)C(=O)N(Cc3ccc4c(c3)OCO4)C1=C[C@H](C(C)(C)C)O[C@@H]2C	·	-2	0	-1	0	·	·	·	·
c1ccc(SCc2nc3ccccc3s2)nc1	3	14*	2	15*	4.5*	1	7.8*	16*	1
COc1ccc2oc(C(=O)c3ccccc3)c(N)c2c1	·	15*	4	7.4*	1	2	6.7*	20*	1
COc1cccc(N=c2oc3ccccc3cc2-c2nc3ccccc3[nH]2)c1	1	16*	3	15*	2.6*	1	6.7*	19*	1
CC(C)Cc1ccc(C(C)C(=O)OCC(=O)c2c[nH]c3ccccc23)cc1 (stereo not drawn)	3	-2	0	1	0	·	·	·	·
COc1cc(-c2nc3ccccc3s2)ccc1O	3	14*	2	8.6*	0	1	7.3*	14*	1
Cc1ccccc1NC(=O)c1cc2ccccc2o1	3	14*	2	7.7*	0	1	9.2*	16*	1
CN(CCOC(=O)CSc1ccccc1)C1CN(Cc2cn(Cc3ccccc3F)nn2)S(=O)(=O)C1 (stereo not drawn)	·	1	0	2	-1	·	·	·	·
SMILES	DAX1 inh-1	hgDAF-12 ag	DAX1 inh-2	hcDAF-12 act	ssDAF12 agonist	LXRb hcDAF ctr	hcDAF12 conf	hgDAF12 conf	LXR ag 2
CCOC(=O)c1n[nH]c2ccccc12	0	1	0	0	-2	·	·	·	·
O=C(O)C(=O)/C(=C\c1ccccc1)c1ccc2ccccc2n1	3	17*	4.5*	19*	3.3*	1	16*	22*	1
COc1ccc2nc(SCC(C)=O)c(C#N)cc2c1	5.9*	19*	3.9*	12*	2.5*	2	11*	25*	1
COc1ccc(N(CC(=O)Nc2cccc([N+](=O)[O-])c2C)S(C)(=O)=O)cc1OC	0	-3	0	0	-1	·	·	·	·
COC(=O)[C@]12C[C@H](CC(=O)N3CCN(C(=O)C4CC4)CC3)C(=O)N(Cc3cccc4ccccc34)C1=C[C@H](C(C)C)O[C@@H]2C1CC1	·	2	0	-2	-1	·	·	·	·
O=C1C2CCCCC2C(=O)N1c1ccc(NC2CCCCC2)c([N+](=O)[O-])c1 (stereo not drawn)	-1	1	0	1	-1	·	·	·	·
CNC(=O)c1ccsc1NC(=O)c1ccc2c(c1)CCCC2	0	17*	1	6.9*	0	0	7.0*	9	0
O=C(N=Nc1c(O)[nH]c2ccccc12)c1ccco1	4.4*	19*	2	9.8*	1	1	10*	17*	1
Cc1n[nH]c2ccccc2c1=O	1	1	1	2	0	·	·	·	·
O=C(Nc1ccccc1)Nc1nnc(-c2cccs2)s1	0	4	1	6.6*	0	0	0	·	·
O=C(Nc1ccc(-c2nc3ccccc3o2)cc1)c1ccc2c(c1)OCO2	0	-3	0	0	-1	·	·	·	·
COc1ccc(OCc2cc(C(=O)N3CCCC(CO)C3)no2)c2ccccc12 (stereo not drawn)	1	10	3	7.8*	1.4*	1	9.5*	·	·
c1cnc2c(OCc3nc4ccccc4[nH]3)cccc2c1	2	8	2	11*	1.2*	1	9.6*	·	·
CC(C)C[C@@H]1COc2cc(N3CCCC3)ccc2S(=O)(=O)N1C	·	-2	-1	-1	-1	·	·	·	·
CC(C(=O)c1ccccc1)C(O)c1ccccn1 (stereo not drawn)	-1	4	1	1	-1	·	·	·	·
CCn1c(COc2ccc(C)cc2)nnc1SCC(=O)Nc1ccccc1-c1ccccc1	·	-3	-2	-2	-2	·	·	·	·
COc1ccc(Sc2cccc3c2S(=O)(=O)N(C2CC2)C[C@@H](COCc2ccccc2)O3)cc1OC	·	0	-2	-1	-2	·	·	·	·
Cc1cccc(N=CC=C2OC(C)(C)C(C)(C)O2)c1	0	4	0	0	0	·	·	·	·
